24 sequences from the OligoGym collection can be followed below.
Further: reference of the scale not given here.

The first assay deals with GPR64. Nature of the assay: pooled miR-30 sensor sort-seq; sequence = guide strand. The following applies: shRNA.
TAAGCTTAAAGTAACATCTGGA registered a sensor-assay potency score (higher = more potent) of 0.962.

For TAACAATCAACAATGTACCATG, the sensor-assay potency score (higher = more potent) was -0.826.

With TAGTGTTGACATTCGCAGGGGC, the sensor-assay potency score (higher = more potent) was found to be 0.711.

TAGTCTACTCTCCTGTTCCTAA: the sensor-assay potency score (higher = more potent) was -0.669.

The sequence TTCTATAATCTGACTACTGGGG displayed a sensor-assay potency score (higher = more potent) of -0.476.

Turning to TAAAGTAACATCATTGAGGCTT, the sensor-assay potency score (higher = more potent) worked out at 0.0974.

With TTGGTTTACAGTCTGCTTCTTT, the sensor-assay potency score (higher = more potent) amounted to 0.449.

In the case of TAGTGTATTGTTTAAAACCAAC, the sensor-assay potency score (higher = more potent) is -1.45.

Consider TACATGTAGCAACAATAGCAGT, for which the sensor-assay potency score (higher = more potent) was -1.27.

In turn, ATTATCAGTATCTTCTTCCAGG yielded a sensor-assay potency score (higher = more potent) of -0.212.

In the case of TTGAATACTGGTTTTTCGCTGG, the sensor-assay potency score (higher = more potent) amounted to 0.838.

TTGAAGAGCTGGACACTCCTTG: the sensor-assay potency score (higher = more potent) came to 0.677.

The target of the next assay is GPRC5B. The description is as above. The following applies: shRNA.
TTGTTCTCCATATAGGCCCGCG came in with a sensor-assay potency score (higher = more potent) of -1.02.

In turn, TTGAACTTGCCGCACAGAGTGA yielded a sensor-assay potency score (higher = more potent) of -0.846.

TTCCACCTCTTGAACTTGCCGC: the sensor-assay potency score (higher = more potent) was -0.546.

Regarding TTGAGCACGACGGCCATCTCAG, the sensor-assay potency score (higher = more potent) is -1.15.

TACACGTTGCTTCTAAACGGAG came in with a sensor-assay potency score (higher = more potent) of -1.35.

TTCGGAGAGCTGCATTGTGTTC showed a sensor-assay potency score (higher = more potent) of -1.86.

Consider ATGAGCATCAGGAGCAGTGTGA, for which the sensor-assay potency score (higher = more potent) is -1.27.

Consider TACCATGTCGTAGATGAGGGCC, for which the sensor-assay potency score (higher = more potent) is -0.116.

The sequence ATACACGTTGCTTCTAAACGGA yielded a sensor-assay potency score (higher = more potent) of -0.0127.

TTGGGAAATCCTGCTGTTCGGA showed a sensor-assay potency score (higher = more potent) of -0.702.

On to TGCTGCAGCTTGACATTGCCGA, for which the sensor-assay potency score (higher = more potent) was -0.579.

The sequence AAGAGGTACATGGTCATCCAGG gave a sensor-assay potency score (higher = more potent) of -1.02.
